For orientation: AC50 means the concentration giving half of the maximal activity seen.

Common to all, as to details: mRNA level, 48 h; actives raise or lower the signal
Read-out in assay [1]: JUN Transcription Factor, JUN (gene 3725)
Nature of the assay: LTEA_HepaRG_JUN: Life Technologies and Expression Analysis (LTEA) Assay for JUN Transcription Factor using HepaRG (AID 2283513). The method in brief:
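Differentiated HepaRG cells were exposed to chemicals for 48 h in serum-free induction medium, 8 concentrations from 100 uM in half-log steps, 0.5% DMSO vehicle, in duplicate. JUN mRNA was quantified by TaqMan qRT-PCR, normalized to ACTB, GAPDH, POLR2A.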

Read-out in assay [2]: Lipase C (LIPC), LIPC (gene 3990)
The assay can be described thus: LTEA_HepaRG_LIPC: Life Technologies and Expression Analysis (LTEA) Assay for Lipase C (LIPC) using HepaRG (AID 2283514). The gist of the method:
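Differentiated human HepaRG cells in serum-free induction medium were exposed in duplicate for 48 h to eight concentrations (top 100 uM, half-log steps, 0.5% DMSO). LIPC mRNA was quantified by TaqMan qRT-PCR, normalized to ACTB, GAPDH and POLR2A, with bidirectional fitting versus DMSO.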

Read-out in assay [3]: Lipoprotein lipase (LPL), LPL (gene 4023)
Nature of the assay: LTEA_HepaRG_LPL: Life Technologies and Expression Analysis (LTEA) Assay for Lipoprotein lipase (LPL) using HepaRG (AID 2283515). The method in brief: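 Differentiated human HepaRG cells in serum-free induction medium were exposed in duplicate for 48 h to eight half-log concentrations (top 100 uM) in 0.5% DMSO. LPL mRNA was quantified by TaqMan qRT-PCR, normalized to ACTB, GAPDH and POLR2A.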

Read-out in assay [4]: MicroRNA 122 (MIR122), gene 406906
The assay can be described thus: LTEA_HepaRG_MIR122: Life Technologies and Expression Analysis (LTEA) Assay for MicroRNA 122 (MIR122) using HepaRG (AID 2283516). Further: the transcript read is the microRNA miR-122. The gist of the method: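 Differentiated human HepaRG cells were exposed 48 h in serum-free induction medium to eight half-log concentrations (top 100 uM, 0.5% DMSO). Transcript level was measured by TaqMan qRT-PCR, normalized to ACTB, GAPDH and POLR2A, and fitted bidirectionally versus DMSO.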

Read-out in assay [5]: matrix metalloproteinase-10 (MMP10), MMP10 (gene 4319)
The assay can be described thus: LTEA_HepaRG_MMP10: Life Technologies and Expression Analysis (LTEA) Assay for matrix metalloproteinase-10 (MMP10) using HepaRG (AID 2283517). The gist of the method: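 HepaRG, collagen I, ~100,000 cells/well; serum-free induction medium; 48 h exposure, duplicate, 8-pt half-log to 100 uM, 0.5% DMSO. Readout: TaqMan qRT-PCR, normalized to ACTB/GAPDH/POLR2A; bidirectional fit vs DMSO.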

Read-out in another assay: MYC, MYC (gene 4609)
The assay can be described thus: LTEA_HepaRG_MYC: Life Technologies and Expression Analysis (LTEA) Assay for MYC using HepaRG (AID 2283518). The method in brief:
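Expression changes were scored by TaqMan qRT-PCR with ACTB, GAPDH and POLR2A normalization. Cultures in serum-free induction medium received duplicate 8-point concentration series, highest 100 uM, for 48 h; DMSO (0.5%) served as baseline.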

Read-out in assay [6]: matrix metalloproteinase-3 (MMP3), MMP3 (gene 4314)
Nature of the assay: LTEA_HepaRG_MMP3: Life Technologies and Expression Analysis (LTEA) Assay for matrix metalloproteinase-3 (MMP3) using HepaRG (AID 2283519). The method in brief:
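Differentiated human HepaRG cells, plated 48 h on collagen I, were exposed in duplicate for 48 h in serum-free induction medium to eight half-log concentrations up to 100 uM in 0.5% DMSO. MMP3 mRNA was quantified by TaqMan qRT-PCR, normalised to ACTB, GAPDH and POLR2A.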

Read-out in assay [7]: Paternally Expressed 10 (PEG10), PEG10 (gene 23089)
The assay can be described thus: LTEA_HepaRG_PEG10: Life Technologies and Expression Analysis (LTEA) Assay for Paternally Expressed 10 (PEG10) using HepaRG (AID 2283520). The gist of the method: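 Differentiated HepaRG cells, plated 48 h then switched to serum-free induction medium, were exposed in duplicate for 48 h to eight half-log concentrations topping at 100 uM in 0.5% DMSO. PEG10 mRNA was quantified by TaqMan qRT-PCR, normalised to ACTB, GAPDH and POLR2A.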

Read-out in assay [8]: Nuclear factor NF-kappa-B p105 subunit (Homo sapiens) (UniProt P19838)
Nature of the assay: LTEA_HepaRG_NFKB1: Life Technologies and Expression Analysis (LTEA) Assay for Nuclear Factor Kappa B Subunit 1 (NFKB1) using HepaRG (AID 2283521).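 Further: TaqMan qRT-PCR transcript normalised to ACTB GAPDH and POLR2A housekeeping genes.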 The method in brief:
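Human HepaRG cells receive eight half-log concentrations, highest 100 uM, for 48 h. NFKB1 expression is then quantified by qRT-PCR and analysed for up- or down-regulation relative to 0.5% DMSO vehicle.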

Read-out in assay [9]: Protein phosphatase 2A (PPP2R4), PTPA (gene 5524)
The assay can be described thus: LTEA_HepaRG_PPP2R4: Life Technologies and Expression Analysis (LTEA) Assay for Protein phosphatase 2A (PPP2R4) using HepaRG (AID 2283522). The method in brief: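 Differentiated HepaRG cells in serum-free induction medium were exposed in duplicate for 48 h to eight concentrations, top 100 uM with half-log dilutions, in 0.5% DMSO. PPP2R4 mRNA was quantified by TaqMan qRT-PCR, normalized to ACTB, GAPDH and POLR2A.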

Read-out in assay [10]: Phosphatase and tensin (PTEN), PTEN (gene 5728)
Nature of the assay: LTEA_HepaRG_PTEN: Life Technologies and Expression Analysis (LTEA) Assay for Phosphatase and tensin (PTEN) using HepaRG (AID 2283523). The method in brief: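 Differentiated human HepaRG cells, plated 48 h then switched to serum-free induction medium, were exposed in duplicate for 48 h to eight half-log concentrations up to 100 uM in 0.5% DMSO. PTEN mRNA measured by TaqMan qRT-PCR, normalized to ACTB/GAPDH/POLR2A, bidirectional fit versus DMSO.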

Read-out in assay [11]: solute carrier (SLC22A1), SLC22A1 (gene 6580)
The assay can be described thus: LTEA_HepaRG_SLC22A1: Life Technologies and Expression Analysis (LTEA) Assay for solute carrier (SLC22A1) using HepaRG (AID 2283524). The method in brief:
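Human HepaRG cells were plated 48 h, switched to serum-free induction medium, then exposed in duplicate for 48 h to 8-point half-log series from 100 uM in 0.5% DMSO. SLC22A1 mRNA measured by qRT-PCR, normalized to ACTB/GAPDH/POLR2A, fitted bidirectionally versus DMSO.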

Read-out in assay [12]: Pyruvate Dehydrogenase Kinase 4 (PDK4), PDK4 (gene 5166)
The assay can be described thus: LTEA_HepaRG_PDK4: Life Technologies and Expression Analysis (LTEA) Assay for Pyruvate Dehydrogenase Kinase 4 (PDK4) using HepaRG (AID 2283525). The method in brief: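 Differentiated human HepaRG cells, pre-cultured 48 h, were exposed in duplicate for 48 h in serum-free induction medium to eight half-log concentrations up to 100 uM in 0.5% DMSO. PDK4 mRNA was quantified by qRT-PCR, normalized to ACTB, GAPDH and POLR2A, bidirectional fitting versus DMSO.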

Read-out in assay [13]: NAD(P)H dehydrogenase [quinone] 1 (NQO1), NQO1 (gene 1728)
Nature of the assay: LTEA_HepaRG_NQO1: Life Technologies and Expression Analysis (LTEA) Assay for NAD(P)H dehydrogenase [quinone] 1 (NQO1) using HepaRG (AID 2283526). The method in brief: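 Differentiated HepaRG cells, plated 48 h and then switched to serum-free induction medium, were exposed in duplicate for 48 h to 8-point half-log concentrations up to 100 uM in 0.5% DMSO. mRNA measured by qRT-PCR, normalized to ACTB, GAPDH, POLR2A; bidirectional fit versus DMSO.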

Read-out in assay [14]: Nuclear factor erythroid 2-related factor 2 (Homo sapiens) (UniProt Q16236)
The assay can be described thus: LTEA_HepaRG_NFE2L2: Life Technologies and Expression Analysis (LTEA) Assay for Nuclear factor erythroid 2-related factor 2 (NFE2L2) Transcription Factor using HepaRG (AID 2283527).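 Further: TaqMan qRT-PCR transcript level normalised to ACTB GAPDH and POLR2A housekeeping genes.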 The method in brief: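 Differentiated human HepaRG cells in serum-free induction medium were exposed for 48 h to eight concentrations (top 100 uM, half-log dilutions, 0.5% DMSO), in duplicate. NFE2L2 mRNA was quantified by TaqMan qRT-PCR, normalized to ACTB, GAPDH and POLR2A, with bidirectional fitting versus DMSO.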

Read-out in assay [15]: succinate dehydrogenase complex iron sulfur subunit B (SDHB), SDHB (gene 6390)
Nature of the assay: LTEA_HepaRG_SDHB: Life Technologies and Expression Analysis (LTEA) Assay for succinate dehydrogenase complex iron sulfur subunit B (SDHB) using HepaRG (AID 2283528). The method in brief:
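A human HepaRG culture in serum-free induction medium received test chemicals for 48 h over an eight-point range capped at 100 uM. SDHB expression change was quantified by qRT-PCR.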

Read-out in assay [16]: Signal transducer and activator of transcription 3 (Homo sapiens) (UniProt P40763)
The assay can be described thus: LTEA_HepaRG_STAT3: Life Technologies and Expression Analysis (LTEA) Assay for Signal transducer and activator of transcription (STAT3) using HepaRG (AID 2283529). The gist of the method: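 Differentiated human HepaRG cells in serum-free induction medium were exposed in duplicate for 48 h to eight half-log concentrations up to 100 uM in 0.5% DMSO. STAT3 mRNA was quantified by TaqMan qRT-PCR, normalized to ACTB, GAPDH and POLR2A, and fitted bidirectionally against DMSO.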

Read-out in assay [17]: solute carrier (SLCO1B1), SLCO1B1 (gene 10599)
The assay can be described thus: LTEA_HepaRG_SLCO1B1: Life Technologies and Expression Analysis (LTEA) Assay for solute carrier (SLCO1B1) using HepaRG (AID 2283530). The method in brief:
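Human HepaRG cultures treated for 48 h with an eight-concentration half-log series topping at 100 uM; SLCO1B1 measured by qRT-PCR and fitted bidirectionally relative to DMSO.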

Read-out in assay [18]: sulfotransferase 2A1 (SULT2A1), SULT2A1 (gene 6822)
Nature of the assay: LTEA_HepaRG_SULT2A1: Life Technologies and Expression Analysis (LTEA) Assay for sulfotransferase 2A1 (SULT2A1) using HepaRG (AID 2283531). The method in brief:
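Gene-expression endpoint in a human liver cell line: SULT2A1 mRNA change after 48 h chemical treatment, curves fitted in both directions relative to 0.5% DMSO vehicle. Concentrations spanned eight half-log steps from 100 uM.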

Read-out in assay [19]: Transforming Growth Factor (TGFA), TGFA (gene 7039)
The assay can be described thus: LTEA_HepaRG_TGFA: Life Technologies and Expression Analysis (LTEA) Assay for Transforming Growth Factor (TGFA) using HepaRG (AID 2283532). The method in brief:
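Differentiated human HepaRG cells, plated 48 h then switched to serum-free induction medium, were exposed in duplicate for 48 h to 8-point half-log series from 100 uM in 0.5% DMSO. TGFA mRNA measured by qRT-PCR, normalized to ACTB/GAPDH/POLR2A, bidirectional fit versus DMSO.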

Calls of active or inactive are those of the source. How the source made its calls: active means hit-call score of the fitted dose curve at least 0.9, where 1 is the maximum; inactive means score below 0.9.

Chain of Nuclear factor erythroid 2-related factor 2 (Homo sapiens) (Q16236 whole entry, looked up): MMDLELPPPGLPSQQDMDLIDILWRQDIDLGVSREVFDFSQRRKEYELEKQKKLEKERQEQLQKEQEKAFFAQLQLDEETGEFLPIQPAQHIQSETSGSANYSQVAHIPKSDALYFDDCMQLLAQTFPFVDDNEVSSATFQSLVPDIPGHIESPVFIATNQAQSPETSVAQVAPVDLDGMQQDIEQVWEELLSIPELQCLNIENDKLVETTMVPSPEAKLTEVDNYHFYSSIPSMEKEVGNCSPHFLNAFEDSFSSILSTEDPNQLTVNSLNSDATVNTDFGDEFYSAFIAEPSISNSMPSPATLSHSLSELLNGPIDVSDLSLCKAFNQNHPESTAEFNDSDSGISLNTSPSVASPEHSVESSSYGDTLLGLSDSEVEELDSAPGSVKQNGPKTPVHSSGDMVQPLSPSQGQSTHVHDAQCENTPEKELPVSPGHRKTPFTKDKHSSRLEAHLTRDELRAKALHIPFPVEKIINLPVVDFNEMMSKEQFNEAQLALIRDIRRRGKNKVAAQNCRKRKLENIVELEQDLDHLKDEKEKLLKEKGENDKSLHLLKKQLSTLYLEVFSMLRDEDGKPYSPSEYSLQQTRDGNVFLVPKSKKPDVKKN
Chain of Nuclear factor NF-kappa-B p105 subunit (Homo sapiens) (P19838 whole entry, looked up): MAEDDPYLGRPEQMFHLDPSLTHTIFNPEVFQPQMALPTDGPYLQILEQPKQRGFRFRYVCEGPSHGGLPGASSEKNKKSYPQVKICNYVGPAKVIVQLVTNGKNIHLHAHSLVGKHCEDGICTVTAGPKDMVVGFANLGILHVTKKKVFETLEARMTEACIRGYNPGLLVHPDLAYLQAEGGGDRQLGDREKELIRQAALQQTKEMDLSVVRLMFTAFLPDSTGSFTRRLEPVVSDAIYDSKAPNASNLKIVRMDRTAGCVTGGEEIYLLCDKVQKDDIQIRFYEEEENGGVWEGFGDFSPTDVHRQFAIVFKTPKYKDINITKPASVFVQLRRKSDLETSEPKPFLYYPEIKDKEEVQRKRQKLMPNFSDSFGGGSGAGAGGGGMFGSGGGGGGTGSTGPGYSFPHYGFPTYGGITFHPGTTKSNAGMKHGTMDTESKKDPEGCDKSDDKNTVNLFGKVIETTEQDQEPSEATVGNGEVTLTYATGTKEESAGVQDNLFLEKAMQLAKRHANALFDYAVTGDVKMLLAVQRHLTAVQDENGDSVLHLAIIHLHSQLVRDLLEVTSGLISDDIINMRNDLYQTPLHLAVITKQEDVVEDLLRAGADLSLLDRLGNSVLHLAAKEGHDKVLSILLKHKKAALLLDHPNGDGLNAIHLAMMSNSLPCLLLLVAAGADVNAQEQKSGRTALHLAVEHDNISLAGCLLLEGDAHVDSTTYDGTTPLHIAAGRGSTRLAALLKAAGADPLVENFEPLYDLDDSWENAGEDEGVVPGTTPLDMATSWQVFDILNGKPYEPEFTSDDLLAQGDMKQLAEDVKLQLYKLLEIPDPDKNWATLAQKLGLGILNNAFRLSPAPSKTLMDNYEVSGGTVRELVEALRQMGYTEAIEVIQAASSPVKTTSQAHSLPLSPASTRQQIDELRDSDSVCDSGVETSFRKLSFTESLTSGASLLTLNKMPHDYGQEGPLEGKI
Chain of Signal transducer and activator of transcription 3 (Homo sapiens) (P40763 whole entry, looked up): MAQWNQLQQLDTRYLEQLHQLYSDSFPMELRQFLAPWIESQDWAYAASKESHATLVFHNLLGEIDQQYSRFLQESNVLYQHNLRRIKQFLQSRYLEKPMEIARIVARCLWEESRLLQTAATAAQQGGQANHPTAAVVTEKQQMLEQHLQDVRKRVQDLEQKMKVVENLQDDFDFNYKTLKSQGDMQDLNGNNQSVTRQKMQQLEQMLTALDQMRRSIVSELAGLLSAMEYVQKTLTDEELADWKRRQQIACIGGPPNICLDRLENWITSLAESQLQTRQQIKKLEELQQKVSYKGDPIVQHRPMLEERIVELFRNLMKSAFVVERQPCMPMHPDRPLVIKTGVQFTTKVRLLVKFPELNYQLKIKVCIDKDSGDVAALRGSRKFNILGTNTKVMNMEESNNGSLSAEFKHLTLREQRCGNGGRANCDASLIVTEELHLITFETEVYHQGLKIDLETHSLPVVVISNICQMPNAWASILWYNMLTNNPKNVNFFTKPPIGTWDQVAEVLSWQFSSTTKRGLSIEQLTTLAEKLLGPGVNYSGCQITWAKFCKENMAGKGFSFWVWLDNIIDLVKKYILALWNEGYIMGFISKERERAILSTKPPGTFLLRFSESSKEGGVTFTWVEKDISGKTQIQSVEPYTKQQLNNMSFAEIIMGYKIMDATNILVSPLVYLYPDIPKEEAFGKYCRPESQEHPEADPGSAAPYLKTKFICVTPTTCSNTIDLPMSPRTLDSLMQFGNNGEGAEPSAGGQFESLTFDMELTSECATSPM

In the case of `O=C1CCC(N2C(=O)c3ccccc3C2=O)C(=O)N1` (centres undefined), the outcome is “inactive” in assay [1]; “inactive” in assay [2]; “inactive” in [3]; “inactive” in [4]; “inactive” in assay [5]; “inactive” in the assay with MYC, MYC (gene 4609). Moreover, the call in [6], in assay [7], in assay [8], in [9], in assay [10] and in [11] was inactive. The compound was called inactive in assay [12], in assay [13], in [14], in assay [15], in assay [16] and in assay [17]. For the same compound, the compound was called inactive in assay [18] and in assay [19].

On to `CC(C)(O)c1coc(S(=O)(=O)NC(=O)Nc2c3c(cc4c2CCC4)CCC3)c1`, for which the outcome in assay [1] is “inactive”; in assay [2], “inactive”; in [3], “inactive”; in assay [4], “inactive”; in assay [5], “inactive”; with MYC, MYC (gene 4609), “inactive”. In addition, the outcome in [6], in assay [8], in [9], in [10], in assay [11] and in [12] was inactive. Moreover, the compound was classed as inactive in [13], in [14], in assay [15], in [16], in assay [17] and in assay [18]. Besides, the result in [19] was inactive. In addition, the AC50 in assay [7] was 50 µM (active).

As to `COC(=O)c1c(Cl)c(Cl)c(C(=O)OC)c(Cl)c1Cl`, the outcome is “inactive” in assay [1]; “inactive” in [2]; “inactive” in assay [3]; “inactive” in [4]; “inactive” in assay [5]; “inactive” with MYC, MYC (gene 4609). For the same compound, the compound was called inactive in assay [6], in [7], in assay [8], in assay [9], in [10] and in assay [11]. Moreover, the result in [12], in assay [13], in [14], in assay [15], in assay [16] and in [17] was inactive. Also, in assay [19], the result was inactive.

(Values after PubChem BioAssay (EPA / NIEHS).)
